Sampled rows, rich in hits. Any-hit rate of the full collection: about 6.2%.
Lassa entry inh: inhibitors of Lassa virus binding or cell entry; Potency, µM (highest dose often 37.9 µM), most hits filed as inhibitors; AID 540256; 300,000 compounds, 1.2% hits; Lassa virus pseudotype entry inhibition, cell reporter; calls by dose curve; tested in HEK293 cells; further: nearly all actives have a fitted effect of over 50% in size
HCMV antiviral: human cytomegalovirus inhibition | HFF cells, HCMV-luciferase reporter, 72 h; active compounds read low | activity change, negative = inhibition, % at 57.5 µM | 410,000 compounds, 4.5% hits | AID 1259415; in the data active means activity change below about -60%; inconclusive means no clear call, values can overlap the other calls; inactive means above about -39%
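Steps: HFFs plated, 16 h 37C; compounds added; HCMV-luciferase added to MOI 1 PFU/cell; 72 h 37C; OneGlo reagent, 5 min room temperature; luminescence read, normalized to controls.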
FMDV antiviral: antivirals against foot and mouth disease virus; Potency, µM (highest dose often 57.9 µM), hits mostly inhibitors; FMDV antiviral cell-based qHTS; AID 1159524; 410,000 compounds, 1.2% hits; calls by dose curve; tested in HEK293T cells; further: read-out not given here; nearly all actives have a fitted effect of over 45% in size
MARV entry inh: blocks Marburg virus binding to or entry into cells; Marburg virus pseudotyped entry inhibition, cell reporter; Potency, µM (highest dose often 37.8 µM), actives largely listed as inhibitors; 300,000 compounds, 1.8% hits; calls by dose curve; tested in HEK293 cells
Hits are given with their value; i = inactive; ? = inconclusive; nt = no result shown; + = active, no number.

SMILES	Lassa entry inh	HCMV antiviral	FMDV antiviral	MARV entry inh
O=C1CCC[C@H]2C[C@@H](O)CC[C@]23CCCN13	nt	i	nt	nt
O=C1CN=C(c2cccc(Br)c2)c2cc(Br)ccc2N1	?	i	i	7.94µM
O=C(O)CCSc1nnc(-c2ccc(Cl)cc2Cl)o1	?	-76	i	?
Cc1nc2ccccc2n1/N=C/c1ccc([N+](=O)[O-])s1	?	-82	?	?
CCOc1ccc(N2C(=O)c3[nH]nc(-c4ccc(OC)cc4)c3C2c2cccs2)cc1 (stereo unspecified)	?	-95	40µM	7.9µM
CN1CCN(C2Cc3cc(F)ccc3Sc3ccc(Cl)cc32)CC1 (stereo unspecified)	nt	i	?	nt
CCn1c(=O)c2sccc2n2c(CCCC(=O)Nc3ccc(C)cc3)nnc12	i	i	i	nt
CCCCn1c(N)c(N(CCOC)C(=O)c2ccc(N3CCCC3=O)cc2)c(=O)[nH]c1=O	nt	-100.7	i	nt
O=C(NNC(=O)c1cccnc1SCc1cccc([N+](=O)[O-])c1)c1ccccn1	?	-99.6	i	3.16µM
COC(=O)c1ccc(/C=C2/SC(=S)N(CCCC(=O)Nc3ccccn3)C2=O)cc1	i	-84.7	i	?
CCCSCC(=O)Nc1ncc2c(n1)-c1ccccc1CC2	?	-95	i	i
C=CCN(c1ccccc1OC)S(=O)(=O)c1cccc(C(=O)OCC(=O)c2c[nH]c3ccccc23)c1	9.2µM	i	?	?
O=C(Nc1cc(C(F)(F)F)ccc1N1CCCCC1)c1ccco1	i	?	i	?
COc1ccccc1C1CCN(C(=O)c2cnn(-c3ccccc3)c2C)CC1	nt	i	39.8µM	nt
CC(C)(C)C(=O)Nc1nc2cc3c(cc2s1)OCO3	nt	-73	i	nt
Cc1ccc(NC(=O)COCc2cc(-c3cccs3)on2)cc1Cl	i	i	i	nt
Nc1nccc(/C=C/c2c(F)cccc2Cl)n1	i	-68	i	i
Fc1ccc(CCNC(=S)Nc2ccc(F)c(Cl)c2)cc1	?	-66	i	i
COc1ccc(OC2CCN(S(=O)(=O)c3ccc(OC)cc3)CC2)cc1	?	?	?	i
Cc1oc2ccc(O)c(CN3CCN(C)CC3)c2c1C(=O)Nc1cccc(Cl)c1C	i	i	i	i
O=C(N/N=C(\Cc1ncc[nH]1)c1ccccc1)c1ccccc1	nt	-78	nt	nt
COc1cc(N/N=C/c2ccc(N(C)C)cc2)ncn1	nt	i	i	nt
Cc1cc(C)cc(N(CCC#N)C(=O)CSc2nc3ccccc3c(=O)[nH]2)c1	?	i	i	10µM
COc1ccc(CCNC(=O)c2ccc3c(c2)N=C(C)c2ccccc2S3)cc1OC	i	i	i	i
CCC(=O)c1ccc(OCC(=O)Nc2nc(-c3cccnc3)cs2)cc1	?	i	i	i
SMILES	Lassa entry inh	HCMV antiviral	FMDV antiviral	MARV entry inh
COCCNC(=O)c1cn(C2CCN(C3CCCC3)CC2)nn1	nt	nt	i	nt
Cc1cccc(Cn2c(=O)n(CCCC(=O)NCc3ccccc3Cl)c(=O)c3ccccc32)c1	?	i	i	i
Cc1cc(O)c(C(=O)/C=C/c2ccccc2)c(=O)o1	i	-92	11µM	i
Cc1csc(SCC(=O)c2cc(C)n(Cc3cccs3)c2C)n1	0.79µM	-94	11µM	0.5µM
Cc1nn(C)c(C)c1N1C(=O)c2cccc3c(Br)ccc(c23)C1=O	i	-73.7	?	i
COC(=O)C1=C2C=C(C)CC(C)N2C(=O)NC1c1ccccc1 (stereo unspecified)	nt	nt	nt	i
CCCc1nc2ccc(NC(=O)CC(C)(C)C)cn2n1	nt	i	nt	nt
COc1cccc(-c2ccc3c(N)c(C(=O)c4ccc(Cl)cc4)sc3n2)c1	?	i	i	?
Cc1cc(C)cc(Cn2c(C)c(C(=O)N(C)Cc3ccc(F)cc3)sc2=O)c1	nt	i	i	nt
O=C(CCc1ccccc1)c1ccc2c(c1)OCCCO2	?	i	i	i
CCOC(=O)C1=CCN(S(=O)(=O)c2ccccc2F)C1c1ccc(Br)cc1 (stereo unspecified)	nt	i	nt	nt
COc1ccc(N(Cc2cccs2)C(=O)Nc2cccc(Cl)c2)cc1	i	i	i	i
CCCCCCN1C[C@H](n2cc(-c3ccc(F)cc3)nn2)[C@@H](O)C[C@@H]1c1ccc(C)cc1	nt	-81	i	nt
COC(=O)c1ccc(Cn2nc(-c3ccc(C)cc3)ccc2=O)cc1	i	i	i	i
COc1cc([N+](=O)[O-])cc(/C=N/NC(=O)c2cccnc2)c1O	nt	-88	i	nt
COC(=O)[C@@H]1[C@@H](CO)[C@@H]2Cn3c(ccc(Br)c3=O)[C@H]1N2C(=O)Cc1ccccn1	nt	i	nt	nt
Cc1ccc(S(=O)(=O)N2CCN(C(=O)N(c3ccccc3)c3ccccc3)CC2)cc1	?	?	i	18.3µM
O=S(=O)(c1ccccc1)N1CCN(C(=S)Nc2ccc(F)cc2)CC1	i	i	i	i
CC(C)NC(=O)N1[C@@H]2CN(C(=O)c3ccc(F)cc3)c3ccccc3[C@@H]2[C@@H]1CO	nt	i	nt	nt
COCCCNCCCCOc1ccc(Br)cc1C	?	i	i	13µM
COc1ccc(C(C#N)=Cc2ccccc2OC)cc1	nt	-88	i	nt
O=C(NN=Cc1ccc2c(c1)OCO2)c1ccc([N+](=O)[O-])cc1	nt	i	i	nt
O=C1N=C2CCCCC2=C1c1sc(N[S+](=O)([O-])C2CCCCC2)nc1O	nt	nt	nt	i
Cc1ccc(S(=O)(=O)CC(=O)Nc2ccccn2)cc1	i	-63	i	i
C#CCOCCOCCOCCNc1nc(N2CCN(C(=O)CCCCCCCCCCNC(=O)[C@H]([C@@H](C)CC)n3cc(CCCCN=C(N)N)nn3)CC2)nc(N2CCN(C(=O)CCCCCCCCCCNC(=O)[C@H](CCCCN)n3cc(C)nn3)CC2)n1	nt	nt	35µM	nt
SMILES	Lassa entry inh	HCMV antiviral	FMDV antiviral	MARV entry inh
CC(C)=CCN1CCN(Cc2ccc(C)s2)CC1CCO (stereo unspecified)	?	-67	i	i
Cn1cc(SCC(=O)N2CCN(c3ccccc3)CC2)c2ccccc21	nt	-84.4	i	nt
O=[N+]([O-])c1ccc2c(c1)CO[C@]21O[C@H](CCO)C[C@H](O)[C@H]1O	nt	i	nt	nt
Cc1cc(=O)n2[nH]cc(-c3ccccc3)c2n1	i	i	i	?
COc1cccc(CN2CCC3(CC2)c2ccccc2[C@@H](NC(=O)c2ccccc2)[C@@H]3O)c1O	nt	nt	i	nt
CC(C)CON=C1C[C@@H](O)[C@@H](O)[C@@H]2[C@H]3C(=O)N(C[C@@H]4CCCO4)C(=O)[C@@H]3CC[C@@H]12	nt	nt	nt	i
Cn1nc(C(=O)N2CCN(c3ccc(Cl)cc3)CC2)c2c1-c1ccccc1SC2	i	-71	i	i
Cc1ccccc1C(=O)NC(C)c1nnc2n1CCN(Cc1ccccc1F)CC2 (stereo unspecified)	nt	nt	i	nt
O=C(C1CCCN(S(=O)(=O)c2cccc3nsnc23)C1)N1CCN(c2cccc(Cl)c2)CC1 (stereo unspecified)	?	-85.5	11.2µM	?
COc1cccc(NC(=O)Nc2cccnc2)c1	nt	i	i	nt
CC(C)OC(=O)[C@@H]1CC[C@H](C)[C@@H](CCC[C@@H]2CC=C[C@H](CC#N)O2)O1	nt	nt	nt	i
NC(=O)c1nsc(C(=O)N(c2ccccc2)C(C(=O)NC2CCCC2)c2ccc3ncccc3c2)c1N (stereo unspecified)	nt	?	?	i
CCOc1ccc(OCCCC(=O)Nc2cc(S(=O)(=O)N3CCOCC3)ccc2N2CCOCC2)cc1	nt	-90	i	nt

Assay outcomes from PubChem BioAssay.
